Assay results from the supplement of paper PMC10849652.
The full data set covers some 7,900 targets. This sample favours those with a hit. About 0.6% of all pairs of compound and target were hits. A number with no mark means an inactive call.

Tests used:
Assay in all cases: log2 fold change, soluble protein after heating vs DMSO (PISA); higher = thermal stabilisation; K562 cells, 10 uM, 30 min; active = over 0.2 and 3.5 SD of the protein, either way, in both replicates (recomputed)
[1] = compound: C#Cc1cccc(Nc2ncnc3cc(OCCOC)c(OCCOC)cc23)c1 [erlotinib]
Method in brief: (§1)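 Thermal stability values are relative to control samples and come from duplicates. They are expressed as log2 fold changes. For measurement, K562 cells (2×10^6 cells/mL) received 10 μM compound for 30 min, and aliquots were heated for 3 min over 48°C-58°C, pooled, and extracted at 4°C in PBS with 0.5% NP-40. Soluble protein, the supernatant after 21,000xg for 90 min, was quantified by TMTpro 16plex LC-MS/MS with equalised channel sums.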

[2] = compound: C/C(=N\NC(=O)C1=CC(=CC=C1)S(=O)(=O)N2CCOCC2)/C3=C(C=CC(=C3)Cl)O
Method in brief: as §1

[3] = compound: C1=CC(=C(C=C1Cl)C2=NC3=NC=CN=C3C(=N2)NC4=CC=NC=C4)F
Method in brief: as §1

[4] = compound: C1=CC(=CC=C1C2=NC3=C(N2)C=C(C=C3)C(=O)N)OC4=CC=C(C=C4)Cl
Method in brief: as §1

[5] = compound: C1=CC2=C(C=CC(=C2)/C=C\3/C(=O)NC(=NCC4=CC=CS4)S3)N=C1
Method in brief: as §1

[6] = compound: C1=CC2=NC=CN=C2C=C1/C=C/3\C(=O)NC(=O)S3
Method in brief: as §1

[7] = compound: C1=CC=C(C=C1)C2=NC(=C(N2)C3=CC=NC=C3)C4=CC(=C(C=C4)Cl)O
Method in brief: as §1

[8] = compound: C1=CC=C2C(=C1)C3=NNC4=CC=CC(=C43)C2=O
Method in brief: as §1

[9] = compound: C1CCN(C1)C(=O)NC2=CC=CC(=C2)NC3=NC=C(C(=N3)NCCC4=CN=CN4)Br
Method in brief: as §1

[10] = compound: C1CN(CCC1(CC2=CC=C(C=C2)Cl)N)C3=NC=NC4=C3C=CN4
Method in brief: as §1

[11] = compound: C1COCCN1CCN2C3=CC=CC=C3N=C2NC(=O)C4=CC(=CC=C4)[N+](=O)[O-] [IRAK-1-4 Inhibitor I]
Method in brief: as §1

[12] = compound: C=CC(=O)N1CCC[C@@H](n2nc(-c3ccc(Oc4ccccc4)cc3)c3c(N)ncnc32)C1 [ibrutinib]
Method in brief: as §1

[13] = compound: CC(=O)c1cnc2ccc(-c3cc(Cl)c(O)c(Cl)c3)nc2c1N[C@H]1CC[C@H](CN(C)C)CC1
Method in brief: as §1

[14] = compound: CC(C)(C)Cn1c(N)nc2ccc(-c3[nH]c(C(C)(C)C)nc3-c3ccc(F)cc3)nc21 [ralimetinib]
Method in brief: as §1

[15] = compound: CC(C)(O)CC(=O)NCCn1ccc2ncnc(Nc3ccc(Oc4cccc(C(F)(F)F)c4)c(Cl)c3)c21
Method in brief: as §1

[16] = compound: CC(C)C1=C2N=C(C=C(N2N=C1)NCC3=CC=CC=C3)NCCCCCCN
Method in brief: as §1

[17] = compound: CC(C)C[C@@H](C=O)NC(=O)[C@H](CC(C)C)NC(=O)[C@H](CC(C)C)NC(=O)OCc1ccccc1
Method in brief: as §1

[18] = compound: CC(C)N(C[C@H]1O[C@@H](n2cnc3c(N)ncnc32)[C@H](O)[C@@H]1O)[C@H]1C[C@@H](CCc2nc3cc(C(C)(C)C)ccc3[nH]2)C1 [pinometostat]
Method in brief: as §1

[19] = compound: CC1=C(C(CC(=O)N1)C2=CC=C(C=C2)C(F)(F)F)C(=O)NC3=C(C=C4C(=C3)C=NN4)F
Method in brief: as §1

[20] = compound: CC1=C(C2=C(C=C1)C(=O)C3=CC=CC=C3N2CCCN)C
Method in brief: as §1

UniProt O14929, sequence (O14929 whole entry, looked up): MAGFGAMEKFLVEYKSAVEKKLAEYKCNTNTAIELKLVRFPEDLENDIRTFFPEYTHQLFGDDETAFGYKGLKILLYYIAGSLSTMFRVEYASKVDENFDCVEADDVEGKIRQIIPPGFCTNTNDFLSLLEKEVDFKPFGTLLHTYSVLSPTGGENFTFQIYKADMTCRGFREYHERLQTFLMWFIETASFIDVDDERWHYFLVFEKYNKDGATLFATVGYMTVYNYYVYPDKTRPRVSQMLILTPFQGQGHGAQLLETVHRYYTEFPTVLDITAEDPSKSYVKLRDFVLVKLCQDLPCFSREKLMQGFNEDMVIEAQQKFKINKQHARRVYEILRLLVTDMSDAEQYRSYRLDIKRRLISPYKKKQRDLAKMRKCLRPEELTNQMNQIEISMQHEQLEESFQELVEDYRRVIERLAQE
UniProt Q92522, sequence (Q92522 whole entry, looked up): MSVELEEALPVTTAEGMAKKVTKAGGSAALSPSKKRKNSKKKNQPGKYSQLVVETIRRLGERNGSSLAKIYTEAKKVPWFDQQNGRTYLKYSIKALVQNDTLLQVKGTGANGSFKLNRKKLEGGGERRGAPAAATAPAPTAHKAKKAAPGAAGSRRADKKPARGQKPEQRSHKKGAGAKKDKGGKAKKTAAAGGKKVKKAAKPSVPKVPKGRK
UniProt Q8N2G8, sequence (Q8N2G8 whole entry, looked up): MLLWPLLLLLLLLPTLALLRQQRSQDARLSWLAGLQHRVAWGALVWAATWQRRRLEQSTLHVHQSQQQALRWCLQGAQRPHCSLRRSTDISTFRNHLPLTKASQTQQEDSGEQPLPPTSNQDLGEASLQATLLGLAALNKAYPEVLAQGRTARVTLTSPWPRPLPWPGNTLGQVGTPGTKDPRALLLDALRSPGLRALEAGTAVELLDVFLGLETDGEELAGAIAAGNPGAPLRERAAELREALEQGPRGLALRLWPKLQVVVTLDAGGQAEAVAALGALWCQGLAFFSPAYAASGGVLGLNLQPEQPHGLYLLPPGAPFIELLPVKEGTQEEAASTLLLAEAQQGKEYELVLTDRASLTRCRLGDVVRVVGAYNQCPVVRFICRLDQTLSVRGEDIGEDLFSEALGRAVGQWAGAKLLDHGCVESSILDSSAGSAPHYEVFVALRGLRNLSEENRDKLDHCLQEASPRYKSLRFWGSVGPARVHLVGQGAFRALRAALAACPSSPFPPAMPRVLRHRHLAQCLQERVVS
UniProt P46976, sequence (P46976 whole entry, looked up): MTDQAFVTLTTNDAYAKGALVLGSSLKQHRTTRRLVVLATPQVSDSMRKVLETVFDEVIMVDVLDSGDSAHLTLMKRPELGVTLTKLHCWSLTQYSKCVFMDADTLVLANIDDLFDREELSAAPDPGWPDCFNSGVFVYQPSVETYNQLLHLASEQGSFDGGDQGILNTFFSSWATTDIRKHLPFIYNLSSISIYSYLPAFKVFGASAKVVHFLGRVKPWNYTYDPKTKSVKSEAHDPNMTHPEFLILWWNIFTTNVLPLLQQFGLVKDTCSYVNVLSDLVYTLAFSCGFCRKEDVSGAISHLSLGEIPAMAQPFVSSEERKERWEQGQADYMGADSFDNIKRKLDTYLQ
UniProt O15228, sequence (O15228 whole entry, looked up): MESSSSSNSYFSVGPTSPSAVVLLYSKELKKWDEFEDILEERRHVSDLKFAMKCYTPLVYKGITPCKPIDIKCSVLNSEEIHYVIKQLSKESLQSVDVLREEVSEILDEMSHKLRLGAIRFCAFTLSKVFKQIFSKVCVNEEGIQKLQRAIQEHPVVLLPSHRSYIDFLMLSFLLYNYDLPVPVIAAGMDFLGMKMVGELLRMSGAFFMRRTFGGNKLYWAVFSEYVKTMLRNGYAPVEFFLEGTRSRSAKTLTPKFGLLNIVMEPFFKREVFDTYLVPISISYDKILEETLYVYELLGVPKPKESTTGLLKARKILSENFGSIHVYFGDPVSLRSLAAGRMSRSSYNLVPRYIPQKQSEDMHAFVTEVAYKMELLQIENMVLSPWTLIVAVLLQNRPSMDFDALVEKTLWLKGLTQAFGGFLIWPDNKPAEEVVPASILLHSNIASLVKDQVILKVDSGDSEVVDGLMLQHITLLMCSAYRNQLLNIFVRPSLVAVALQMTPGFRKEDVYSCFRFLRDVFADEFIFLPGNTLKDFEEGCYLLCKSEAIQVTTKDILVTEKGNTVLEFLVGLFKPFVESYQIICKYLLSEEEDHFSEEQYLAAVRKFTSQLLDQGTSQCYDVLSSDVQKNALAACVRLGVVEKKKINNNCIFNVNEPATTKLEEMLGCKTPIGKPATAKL
UniProt P06865, sequence (P06865 whole entry, looked up): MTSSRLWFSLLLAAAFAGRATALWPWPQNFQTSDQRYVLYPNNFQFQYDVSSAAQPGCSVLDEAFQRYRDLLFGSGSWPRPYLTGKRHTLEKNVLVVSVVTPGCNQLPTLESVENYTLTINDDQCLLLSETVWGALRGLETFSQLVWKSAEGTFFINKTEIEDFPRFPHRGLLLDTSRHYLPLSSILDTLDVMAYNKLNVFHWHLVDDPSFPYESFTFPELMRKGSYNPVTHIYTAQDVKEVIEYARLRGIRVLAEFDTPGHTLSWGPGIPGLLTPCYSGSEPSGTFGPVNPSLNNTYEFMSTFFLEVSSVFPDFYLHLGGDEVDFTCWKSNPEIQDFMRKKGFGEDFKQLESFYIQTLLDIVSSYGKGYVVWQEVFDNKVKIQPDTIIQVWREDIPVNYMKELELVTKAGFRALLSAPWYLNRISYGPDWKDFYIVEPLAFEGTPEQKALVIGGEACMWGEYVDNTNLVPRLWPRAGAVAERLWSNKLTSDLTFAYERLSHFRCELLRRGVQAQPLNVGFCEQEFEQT
UniProt P09211, sequence (P09211 whole entry, looked up): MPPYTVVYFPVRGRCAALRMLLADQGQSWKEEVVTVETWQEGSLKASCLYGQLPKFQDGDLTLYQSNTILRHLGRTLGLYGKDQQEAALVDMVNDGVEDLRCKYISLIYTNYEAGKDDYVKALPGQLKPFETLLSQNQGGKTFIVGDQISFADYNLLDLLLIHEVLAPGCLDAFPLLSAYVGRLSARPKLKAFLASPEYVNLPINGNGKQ
UniProt Q13547, sequence (Q13547 whole entry, looked up): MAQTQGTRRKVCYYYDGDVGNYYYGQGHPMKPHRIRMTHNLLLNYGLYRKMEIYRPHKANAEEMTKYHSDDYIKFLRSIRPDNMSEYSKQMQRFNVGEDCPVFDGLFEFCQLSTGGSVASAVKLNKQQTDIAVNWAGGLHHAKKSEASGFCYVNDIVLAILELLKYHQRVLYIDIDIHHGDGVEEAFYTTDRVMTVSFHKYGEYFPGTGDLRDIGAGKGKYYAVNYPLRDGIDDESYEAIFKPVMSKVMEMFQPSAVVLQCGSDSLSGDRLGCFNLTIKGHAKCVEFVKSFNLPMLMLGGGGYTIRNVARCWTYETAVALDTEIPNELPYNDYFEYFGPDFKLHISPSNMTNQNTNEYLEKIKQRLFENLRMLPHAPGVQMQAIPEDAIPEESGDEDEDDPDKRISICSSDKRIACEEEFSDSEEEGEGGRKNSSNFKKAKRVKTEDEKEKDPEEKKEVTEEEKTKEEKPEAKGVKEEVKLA
UniProt P40939, sequence (P40939 whole entry, looked up): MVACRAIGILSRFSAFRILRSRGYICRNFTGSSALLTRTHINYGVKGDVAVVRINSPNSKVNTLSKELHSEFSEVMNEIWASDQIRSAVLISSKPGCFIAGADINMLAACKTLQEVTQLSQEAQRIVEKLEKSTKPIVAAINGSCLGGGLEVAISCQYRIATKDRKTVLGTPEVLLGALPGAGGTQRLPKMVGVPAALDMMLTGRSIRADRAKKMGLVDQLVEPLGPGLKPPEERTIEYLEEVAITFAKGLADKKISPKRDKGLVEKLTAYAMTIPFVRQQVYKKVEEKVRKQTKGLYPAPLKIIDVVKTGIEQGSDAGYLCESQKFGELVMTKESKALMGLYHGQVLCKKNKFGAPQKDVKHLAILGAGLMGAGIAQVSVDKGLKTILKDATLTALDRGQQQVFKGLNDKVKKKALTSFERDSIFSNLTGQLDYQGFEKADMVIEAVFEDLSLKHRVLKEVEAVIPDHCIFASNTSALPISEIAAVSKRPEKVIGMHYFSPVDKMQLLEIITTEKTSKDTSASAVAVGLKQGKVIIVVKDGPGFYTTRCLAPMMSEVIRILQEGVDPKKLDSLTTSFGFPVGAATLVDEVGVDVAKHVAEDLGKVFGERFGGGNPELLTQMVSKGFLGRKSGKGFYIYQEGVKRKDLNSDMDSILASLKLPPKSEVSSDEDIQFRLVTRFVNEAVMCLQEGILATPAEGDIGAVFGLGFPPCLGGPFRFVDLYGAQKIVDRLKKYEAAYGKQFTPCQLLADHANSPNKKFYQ
UniProt P39748, sequence (P39748 whole entry, looked up): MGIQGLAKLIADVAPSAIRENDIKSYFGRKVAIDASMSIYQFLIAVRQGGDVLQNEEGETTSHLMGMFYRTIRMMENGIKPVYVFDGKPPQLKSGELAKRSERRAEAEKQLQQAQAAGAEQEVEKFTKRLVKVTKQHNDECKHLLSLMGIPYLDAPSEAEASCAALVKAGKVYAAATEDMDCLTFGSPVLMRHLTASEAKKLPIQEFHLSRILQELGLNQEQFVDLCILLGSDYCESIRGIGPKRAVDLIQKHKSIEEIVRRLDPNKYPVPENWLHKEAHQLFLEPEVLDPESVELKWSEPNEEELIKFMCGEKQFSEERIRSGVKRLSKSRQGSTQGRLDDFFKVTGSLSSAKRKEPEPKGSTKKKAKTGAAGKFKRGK
UniProt P09105, sequence (P09105 whole entry, looked up): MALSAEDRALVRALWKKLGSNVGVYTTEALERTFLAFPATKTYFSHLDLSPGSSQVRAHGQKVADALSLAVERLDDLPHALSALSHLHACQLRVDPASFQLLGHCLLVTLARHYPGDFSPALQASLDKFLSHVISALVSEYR
UniProt Q8WXD5, sequence (Q8WXD5 whole entry, looked up): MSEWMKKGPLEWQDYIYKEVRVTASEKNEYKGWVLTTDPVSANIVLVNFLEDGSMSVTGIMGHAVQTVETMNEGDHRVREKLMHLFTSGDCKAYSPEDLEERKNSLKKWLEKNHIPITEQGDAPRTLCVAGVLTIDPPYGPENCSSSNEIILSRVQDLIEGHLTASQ

| Target | log2 fold change [1] | log2 fold change [2] | log2 fold change [3] | log2 fold change [4] | log2 fold change [5] | log2 fold change [6] | log2 fold change [7] | log2 fold change [8] | log2 fold change [9] | log2 fold change [10] | log2 fold change [11] | log2 fold change [12] | log2 fold change [13] | log2 fold change [14] | log2 fold change [15] | log2 fold change [16] | log2 fold change [17] | log2 fold change [18] | log2 fold change [19] | log2 fold change [20] |
| --- | --- | --- | --- | --- | --- | --- | --- | --- | --- | --- | --- | --- | --- | --- | --- | --- | --- | --- | --- | --- |
| HADHA (UniProt P40939) | -0.085 | 0.122 | 0.044 | -0.18 | 0.042 | 0.02 | 0.07 | 0.271 | -0.214 | 0.171 | -0.001 | 0.175 | -0.358 | 0.058 | -0.132 | 0.43 | -0.116 | -0.064 | -0.125 | 0.054 |
| GATA1 (UniProt P15976) | 0.05 | 0.024 | -0.021 | -0.015 | 0.032 | 0.028 | -0.021 | -0.083 | 0.031 | -0.004 | 0.038 | 0.015 | 0.051 | 0.041 | 0.027 | 0.047 | 0.088 | 0.027 | 0.081 | -0.368 (active) |
| GYG1 (UniProt P46976) | -0.064 | 0.016 | -0.23 | 0.005 | 0.089 | -0.039 | -0.109 | 0.083 | -0.075 | -0.027 | -0.055 | 0.025 | -0.29 | 0.176 | 0.029 | -0.114 | 0.064 | 0.125 | 0.03 | 0.035 |
| GNPAT (UniProt O15228) | 0.067 | 0.112 | 0.075 | -0.001 | 0.073 | 0.03 | 0.057 | 0.019 | -0.003 | 0.058 | 0.026 | -0.007 | -0.017 | 0.02 | -0.053 | -0.018 | -0.014 | -0.018 | 0.004 | 0.024 |
| HDAC1 (UniProt Q13547) | 1.14 (active) | 0.015 | 0.011 | -0.01 | 0.16 | 0.004 | 0.021 | -0.055 | -0.004 | -0.018 | -0.033 | -0.052 | 0.056 | 0.02 | -0.021 | -0.009 | -0.067 | 0.03 | 0.003 | 0.023 |
| H1FX (UniProt Q92522) | -0.285 | -0.189 | -0.379 | 0.016 | -0.12 | -0.012 | 0.033 | 0 | 0.076 | -0.101 | -0.171 | 0.077 | 0.231 | 0.204 | 0.031 | 0.13 | 0.09 | 0.246 | 0.02 | -0.718 (active) |
| GSTP1 (UniProt P09211) | 0.021 | 0.038 | 0.013 | -0.016 | 0.041 | 0.037 | 0.014 | 0.005 | 0.021 | 0.057 | 0.12 | -0.038 | -0.074 | -0.021 | -0.015 | 0.016 | -0.023 | -0.026 | -0.004 | 0.03 |
| FAM91A1 (UniProt Q658Y4) | 0.005 | 0.019 | 0.168 | 0.082 | 0.019 | -0.017 | -0.033 | 0.069 | -0.057 | -0.152 | 0.092 | -0.025 | -0.025 | 0.076 | -0.198 | -0.041 | 0 | 0.134 | 0.018 | 0.083 |
| HAT1 (UniProt O14929) | -0.048 | 0.036 | 0.044 | 0.048 | -0.075 | -0.045 | 0.03 | 0.027 | -0.055 | 0.069 | 0.027 | -0.009 | -0.109 | -0.003 | -0.027 | 0.006 | -0.022 | -0.048 | -0.013 | -0.03 |
| HEXA (UniProt P06865) | 0.012 | -0.012 | 0.013 | 0.007 | 0.024 | 0.004 | -0.003 | -0.023 | 0.01 | 0.007 | 0.013 | 0.004 | 0.018 | -0.062 | 0.024 | -0.179 | 0.032 | -0.043 | -0.003 | -0.05 |
| HBQ1 (UniProt P09105) | -0.007 | -0.021 | 0.33 (active) | 0.03 | 0.059 | 0.011 | 0.051 | -0.021 | -0.093 | 0.026 | 0.003 | 0.016 | 0.01 | -0.034 | -0.078 | 0.095 | -0.102 | 0.004 | 0.027 | 0.147 |
| FLNA (UniProt P21333) | 0.022 | 0.072 | -0.002 | -0.032 | -0.022 | 0.005 | 0.013 | -0.017 | -0.018 | -0.133 | -0.046 | -0.111 | 0.031 | 0.035 | -0.086 | -0.112 | 0.049 | 0.081 | -0.017 | -0.027 |
| GEMIN6 (UniProt Q8WXD5) | -0.002 | 0.02 | -0.042 | 0.027 | -0.022 | 0.065 | 0.125 | -0.012 | -0.002 | -0.045 | 0.035 | 0.021 | 0.016 | 0.188 | -0.03 | -0.012 | -0.226 | 0.046 | -0.004 | 0.03 |
| FEN1 (UniProt P39748) | 0.126 | 0.098 | 0.091 | 0.026 | 0.172 | 0.003 | 0.118 | 0.026 | 0.007 | -0.068 | -0.071 | -0.016 | -0.116 | -0.008 | -0.368 | -0.393 | 0.039 | -0.03 | -0.067 | -0.016 |
| GHDC (UniProt Q8N2G8) | 0.062 | 0.046 | -0.002 | 0.013 | 0.011 | 0.003 | -0.021 | -0.008 | -0.009 | 0.06 | 0.014 | 0.015 | -0.036 | 0.007 | 0.037 | -0.277 (active) | 0.018 | -0.015 | 0.025 | -0.011 |
